# Bioassay records as filed in PubChem BioAssay.
# Compounds with a hit are over-represented: about 4.5% of the library has one in this group of screens.
# DAX1 inh-1: inhibitors of DAX1 repression of SF-1 activated StAR promoter; HEK293T StAR-luciferase reporter, SF-1/DAX-1 repression relief; inhibition, % at 6.8 µM; 1.1% of 370,000 active;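 active means inhibition above the mean over all tested compounds plus 3 SD, cut at about 3.6% in these data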;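 further: 0% = DAX-1 cells with DMSO and 100% = cells lacking DAX-1 with DMSO; higher inhibition means more luminescence from relief of DAX-1 repression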
# hcDAF12 agonist: H. contortus DAF-12 activation, primary screen; activation, % at 6.8 µM; 1.4% of 370,000 active; HEK293 hcDAF-12 lit1-tk-luc reporter, luminescence; 0% DMSO, 100% Δ7-dafachronic acid; AID 652067;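 active means activation above the mean of all tested compounds plus 3 SD, cut at about 5.5% in these data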;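 further: 100% = response to 3 µM Δ7-dafachronic acid high control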
# GAA850 FXN act: frataxin GAA850 promoter activation | activation, % at 6 µM | HEK293 lucGAA850 FXN promoter luciferase reporter, 24 h; percent of 10 µM SAHA response | AID 540364 | 0.56% of 360,000 active;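 active means activation above the average of all compounds screened plus 3 SD, cutoff fixed separately per campaign, cut at about 7.5% in these data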;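 further: 0% = DMSO wells and 100% = 10 µM SAHA wells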
# ssDAF12 agonist: activates DAF-12 receptor from parasite S. stercoralis; HEK293 ssDAF-12/GRIP1 lit1-tk-luc reporter, luminescence; % of 3 µM dafachronic acid response; activation, % at 6.8 µM; 1% of 370,000 active; AID 652126;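 active means activation above the mean over all tested compounds plus 3 SD, cut at about 0.9% in these data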;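 further: 0% = DMSO-only wells and 100% = 3 µM delta7-dafachronic acid wells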
# DAX1 inh-2: inhibits human nuclear receptor DAX1; inhibition, % at 6.75 µM; 0.99% of 340,000 active; HEK293 Gal4-DAX1 luciferase reporter, luminescence; AID 504766;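 active means inhibition above the mean over all tested compounds plus 3 SD, cut at about 4.2% in these data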;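 further: 0% = DAX1-transfected cells with DMSO and 100% = empty-vector control cells with DMSO; inhibition shows as a rise in luminescence from relieved DAX1 repression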
# Target sequence (P51843 207-470 limits assumed): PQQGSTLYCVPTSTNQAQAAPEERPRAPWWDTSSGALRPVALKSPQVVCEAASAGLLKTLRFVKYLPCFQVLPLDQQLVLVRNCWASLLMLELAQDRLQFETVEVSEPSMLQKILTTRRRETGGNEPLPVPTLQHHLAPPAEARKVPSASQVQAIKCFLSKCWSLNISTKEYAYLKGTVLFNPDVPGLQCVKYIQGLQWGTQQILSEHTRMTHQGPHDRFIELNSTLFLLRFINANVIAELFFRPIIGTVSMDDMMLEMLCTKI
# hgDAF-12 ag: activates the H. glycines DAF-12 receptor ligand-binding domain; HEK293 GAL4-hgDAF12 UAS-luciferase reporter, agonist luminescence; normalized to butyrate control; activation, % at 6.8 µM; 1.8% of 370,000 active;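 active means activation above a cutoff set at the mean of all screened compounds plus 3 SD, cut at about 10% in these data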;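 further: 0% = DMSO wells and 100% = sodium butyrate wells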
# Numbers without * were called inactive; · = no result given.
SMILES,DAX1 inh-1,hcDAF12 agonist,GAA850 FXN act,ssDAF12 agonist,DAX1 inh-2,hgDAF-12 ag
N=C1C(c2nc3ccccc3[nH]2)=C(O)CN1c1ccccc1,1,1,1,-1,0,5
COC(=O)CSc1nc2cc3c(cc2cc1C#N)OCO3,3.7*,3,4,0,4.7*,12*
CN1C(=O)C(O)(c2nnc(-c3ccccc3)o2)c2ccccc21 (stereo not drawn),1,-1,1,1.1*,3,8
COc1ccccc1CNC(=O)COc1cc2c(c3oc(=O)cc(C)c13)CCC(C)(C)O2,0,1,0,-2,4.4*,-3
Cc1nc(CNC(=O)c2cc(COc3c(F)cccc3F)on2)cs1,0,1,2,-2,6.3*,-1
CN(C)c1ccc(C(=S)NC2CCCCC2)cc1,4.3*,4,6,0,5.1*,13*
Fc1ccc(/C=N/Nc2nn[nH]n2)cc1,0,-1,0,-1,7.1*,-3
Brc1ccc(-c2nc(-c3ccncc3)no2)o1,1,-2,3,-2,0,0
COC(=O)CSc1nc(N)c(C#N)c(-c2ccc(O)cc2)c1C#N,-1,-2,4,-2,2,0
Cc1ccn(CC(=O)N2CCCC(C(=O)c3cccc4ccccc34)C2)n1 (stereo not drawn),0,-2,0,-2,-1,2
Cc1ccc(-n2c(SCc3cccc(F)c3)nc3ccccc3c2=O)cc1,0,1,·,0,·,-1
Clc1ccccc1CSc1nc2ccncc2[nH]1,3,4,4,0,-1,12*
C#CCNC(=O)C[C@@H]1C[C@]2(C(=O)OCC)CCC3=C2N(CCC3)C1=O,1,-1,·,-1,·,4
CCOC(=O)Cc1nc(N2CCN(C(=O)C3CCCO3)CC2)c2c(C)c(C(=O)OCC)sc2n1 (stereo not drawn),0,-2,·,0,·,-1
COC(=O)c1ccccc1NC(=O)COC(=O)c1cccnc1,0,-1,3,-1,1,1
CSc1nsc(/C=C/Nc2ccc(C)cc2)c1C#N,-1,6.5*,0,2.4*,0,1
NCCOc1cnn(-c2ccccc2Cl)c(=O)c1Cl,0,2,0,1.0*,3,1
O=C(NCc1cccs1)C1CCC(CNS(=O)(=O)c2cccc3cccnc23)CC1 (stereo not drawn),0,-3,·,0,·,0
O=C(CCCc1nc(-c2ccccc2)no1)NC1CCCCC1,-1,-3,0,1.1*,-1,0
COC(=O)C1CN(C2CCCC2)CCS(=O)(=O)N1Cc1ccc(OC)cc1 (stereo not drawn),0,5,·,-1,·,-5
CCc1ccc(Nc2nnc(SCC(=O)Nc3ccc(C(=O)O)cc3)s2)cc1,3.7*,1,0,0,4,5
CCCCOc1ccc(C(=O)NCCc2ccccc2)cc1,2,2,4,1.1*,3,6
Cn1c(=O)[nH]c(=O)c2c1nc(NCc1ccco1)n2CCCc1ccccc1,0,0,3,-1,4.5*,1
CC(C)(C)c1cc(N2CCOCC2)n2ncc(-c3ccccc3)c2n1,0,1,0,0,1,-1
COCCCNC(=O)C[C@@H]1C(=O)N(CCc2ccc(Cl)cc2)C2=CCCCC[C@]21C(=O)OC,-2,-3,·,-1,·,-1
